Compound activity from PubChem BioAssay.
An excerpt weighted towards active compounds, which were near 10% of everything screened.
NS1 function inh = qHTS Assay for Inhibitors of Influenza NS1 Protein Function. Potency, µM (titrated, usually from 46.1 µM), for inactives: at the highest dose activity, positive = more growth. 270,000 tested, 0.4% active. AID 2326, 2010; further: actives are rising curves; nearly all actives have a fitted effect of over 50% in size
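Recovery from NS1-induced slow growth read by OD600 in budding yeast switched to galactose assay medium (pH 6.0, -URA) at 1:100 dilution. Compound 23 nl per well; the matching strain lacking NS1 serves as control.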
SARS PLP yeast = qHTS of Yeast-based Assay for SARS-CoV PLP. S. cerevisiae expressing SARS-CoV PLpro, growth rescue. Potency, µM (top dose mostly 32.9 µM), for the others: at the top dose activity, positive = growth rescue, usual class: activators. 330,000 tested, 0.19% active; further: 0% is about no effect; nearly all actives have a fitted effect of over 55% in size
Pf growth 48h = Primary qHTS for delayed death inhibitors of the malarial parasite plastid, 48 hour incubation; Potency, µM (doses to about 28.7 µM), without a hit: at the top dose activity change, negative = inhibition, hits mostly inhibitors; AID 504832, 2011; P. falciparum luciferase growth in erythrocytes, 48 h; 310,000 tested, 5.9% active; active means well fitted inhibition curve with a large enough effect; inconclusive means small, poorly fitted or top-dose-only effect, or another doubt; inactive means no such curve, though single readings can be large or run the other way; further: on the % scale 0 is the no-effect control and ±100 the full control effect
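Compounds are pin-transferred into medium, infected erythrocytes (2% hematocrit, 0.1% parasitemia final) are added, and plates sit one parasite generation at 37 C in 5% CO2. Detection reagent is then added and luminescence measured.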
Pf growth 96h = Primary qHTS for delayed death inhibitors of the malarial parasite plastid, 96 hour incubation; P. falciparum luciferase reporter growth, 96 h; Potency, µM (top dose mostly 28.7 µM), for the others: at the highest dose activity change, negative = inhibition, most hits filed as inhibitors; 320,000 tested, 6.9% active; active means well fitted inhibition curve with a large enough effect; inconclusive means small, poorly fitted or top-dose-only effect, or another doubt; inactive means no such curve, though single readings can be large or run the other way; further: on the % scale 0 is the no-effect control and ±100 the full control effect
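Luminescence readout: decreased luciferase signal marks inhibited growth of reporter-expressing P. falciparum in infected red cells (2% hematocrit, 0.05% parasitemia final), exposed to compound two generations (96 h, 37 C, 5% CO2).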
Active calls of the source: *. Unless noted, the call rests on the fitted dose curve. Potency means the concentration at half of the fitted maximal effect.

`Cc1cccc(NC(=S)N(CCN2CCOCC2)Cc2ccccc2F)c1` gave SARS PLP yeast -2.4%, Pf growth 48h inconclusive and Pf growth 96h inconclusive.
CC1CC(C)CN(C(=O)C2CCN(C(=O)Nc3ccccc3)CC2)C1 (stereo not drawn) was read as SARS PLP yeast -1.8%, Pf growth 48h -23.2% and Pf growth 96h -12.3%.
Screening COc1cc2[nH]c(=S)nc(NCc3ccc(C)cc3)c2cc1OC returned NS1 function inh -0.8%, SARS PLP yeast -1.6%, Pf growth 48h inconclusive and Pf growth 96h 13.1µM*.
For O=C(Nc1ccc(Cl)cc1)N1CCSC1=NCc1ccccc1 the results were NS1 function inh -1.4%, SARS PLP yeast 2.1%, Pf growth 48h 7.2% and Pf growth 96h -16.2%.
COc1ccc(C(O)c2ccccc2OP(=O)(N(C)C)N(C)C)cc1 (stereo not drawn) was read as NS1 function inh 6.5%, SARS PLP yeast 0.7%, Pf growth 48h -1.1% and Pf growth 96h -15.9%.
`COc1ccc(C)cc1-n1nnnc1SC(C)C(=O)NC1CCCC1` (stereo not drawn) gave SARS PLP yeast -0.6%.
Screening COc1cccc(N/C(N)=N/c2nc(C(F)(F)F)cc(=O)[nH]2)c1 returned NS1 function inh 6.2%, SARS PLP yeast 24.7%, Pf growth 48h 27.0% and Pf growth 96h 30.1%.
For CCOC(=O)C1=C(C)NC(C)=C(C(=O)OCC)C1C(=O)OCC(=O)NCCc1ccccc1 the results were SARS PLP yeast 1.2%.
For C=CCc1ccc(O)c(-c2ccc(O)c(CC=C)c2)c1 the results were NS1 function inh -67.3%, SARS PLP yeast -3.3%, Pf growth 48h inconclusive and Pf growth 96h 8.28µM*.
For CC(=O)Oc1c(C)c(OC(C)=O)c2c(c1C(C)=O)OC1CC(=O)C(C(C)=O)=C(O)C21C (stereo not drawn) the results were NS1 function inh -51.3%, SARS PLP yeast -0.7%, Pf growth 48h 8.28µM* and Pf growth 96h 11.7µM*.
`COc1ccccc1CNC(=O)c1c(-c2ccccc2Cl)noc1C` gave NS1 function inh 6.0%, SARS PLP yeast 3.6%, Pf growth 48h 10.4µM* and Pf growth 96h 57.2%.
Screening OC1CCN(Cc2ccc(OCc3ccccc3)cc2)CC1 returned NS1 function inh -1.9%, SARS PLP yeast 5.9%, Pf growth 48h 126.7% and Pf growth 96h 4.15µM*.
COC(=O)c1sc(-c2ccc(Cl)cc2)cc1NC(=O)COCC(=O)O was read as NS1 function inh 4.3%, SARS PLP yeast 1.5%, Pf growth 48h 2.08µM* and Pf growth 96h -8.4%.
`Cc1nc(C(F)(F)F)ccc1C(=O)Nc1ccccc1N1CCOCC1` gave NS1 function inh -9.3%, SARS PLP yeast 4.9%, Pf growth 48h 7.7% and Pf growth 96h 12.2%.
For COc1ccccc1/C=C/C=N/n1c(-c2ccncc2)n[nH]c1=S the results were NS1 function inh 16.7%, SARS PLP yeast 20.7%, Pf growth 48h -1.8% and Pf growth 96h 7.38µM*.
For Cc1cccc(NC(=O)CSc2nnc(CSc3nc(C)cc(C)n3)n2Cc2ccco2)c1 the results were NS1 function inh -2.2%, SARS PLP yeast 4.1%, Pf growth 48h inconclusive and Pf growth 96h 14.7µM*.
For CC(=O)N1CCN(S(=O)(=O)c2cccc(C(=O)N(Cc3ccccc3)c3ccc(C)cc3)c2)CC1 the results were SARS PLP yeast 11.6%, Pf growth 48h 5.86µM* and Pf growth 96h inconclusive.
For Cc1cc(C)n(-c2ccc(C(=O)OCC(=O)Nc3ccccc3F)cc2)n1 the results were SARS PLP yeast -1.6%.
For CC1CCCN(C(C(=O)NC2CCCCC2)c2cc3c(cc2[N+](=O)[O-])OCO3)C1 (stereo not drawn) the results were NS1 function inh 29.4%, SARS PLP yeast 0.0%, Pf growth 48h inconclusive and Pf growth 96h 0.9%.
`Clc1ccc(CNc2nc(CN3CCOCC3)nc3scc(-c4ccccc4)c23)cc1` gave NS1 function inh -33.1%, SARS PLP yeast 5.1%, Pf growth 48h inconclusive and Pf growth 96h 3.7µM*.
Screening OCCNc1nc2ccccc2n1CCN1CCCCC1 returned NS1 function inh -2.9%, SARS PLP yeast 16.5%, Pf growth 48h -5.6% and Pf growth 96h -18.7%.
O=C(C[C@H]1C/C=C\CC[C@H](Cc2ccc(F)cc2)C(=O)OC[C@@H]2CCCN2C1=O)N[C@H](CO)Cc1ccccc1 was read as SARS PLP yeast -3.9%.
`O=C1CS/C(=N/N=C/c2ccccc2)N1c1ccc(O)cc1` gave NS1 function inh 23.9%, SARS PLP yeast 5.4%, Pf growth 48h 14.4% and Pf growth 96h 1.65µM*.
For CCOC(=O)N1CCN(c2nc(-c3ccccc3)c3ccccc3n2)CC1 the results were NS1 function inh -0.6%, SARS PLP yeast -1.3%, Pf growth 48h 10.4µM* and Pf growth 96h inconclusive.
`O=C1NC(c2ccccc2)=C(c2nc3ccccc3s2)C(c2ccccc2)N1` (stereo not drawn) gave NS1 function inh 22.4%, SARS PLP yeast -0.3%, Pf growth 48h inconclusive and Pf growth 96h 8.28µM*.
Cc1cccc(NC(=O)c2cccc(S(=O)(=O)N(C)c3ccccc3)c2)n1 was read as SARS PLP yeast 1.1%, Pf growth 48h 7.38µM* and Pf growth 96h 13.1µM*.
Screening O=C1CS/C(=N\N=C\c2ccco2)N1c1ccccc1 returned NS1 function inh 10.3%, SARS PLP yeast -0.9%, Pf growth 48h 28.3% and Pf growth 96h 5.2%.
Screening Cc1cc(C)n2c(Nc3ccc4c(c3)OCCO4)c(-c3ccc(C)o3)nc2n1 returned NS1 function inh 4.4%, SARS PLP yeast 3.4% and Pf growth 96h 5.86µM*.
`CC(=O)C(N=Nc1ccccc1)(Sc1nnc(-c2ccccc2)n1-c1ccccc1)C(=O)Nc1ccccc1` (stereo not drawn) gave NS1 function inh inconclusive, SARS PLP yeast -18.1%, Pf growth 48h 13.1µM* and Pf growth 96h 11.7µM*.
For COc1ccc(/C=N/NC(=O)c2ccncc2)cc1Cn1nc([N+](=O)[O-])c(Br)c1C the results were SARS PLP yeast 1.5%, Pf growth 48h inconclusive and Pf growth 96h 4.15µM*.
`COC(=O)C1=C(c2ccc(OCc3ccccc3)cc2)C[C@@H]2CC[C@H]1N2C(=O)NCc1ccc(N(C)C)cc1` gave SARS PLP yeast -6.7%, Pf growth 48h inconclusive and Pf growth 96h 9.28µM*.
COc1ccc(NC(=O)c2c3c(nc4ccccc24)CCN(Cc2ccccc2)C3)c(OC)c1 was read as SARS PLP yeast -8.8%, Pf growth 48h 7.38µM* and Pf growth 96h 9.28µM*.
Screening CC(C)C(=O)Nc1ccc(N2CCN(C(=O)c3cccs3)CC2)cc1 returned NS1 function inh 4.7%, SARS PLP yeast 1.8%, Pf growth 48h -15.3% and Pf growth 96h inconclusive.
`COc1cccc(OCc2nnc(SCC(=O)NNC(=O)C3CCCCC3)n2C)c1` gave SARS PLP yeast 0.7%, Pf growth 48h -7.6% and Pf growth 96h 13.1µM*.
